# Laboratory results as given in the supplement of paper PMC6555819.
# Columns and labels:
# Experiment in all cases: PBM binding z-score (relative to random genomic background probes); higher = stronger binding; sequences stand for … in GC…GCGATTGACAGCGTAGAATGAAGG
# [1] = system: PPARg:RXRa DBDmut IVT, anti-RXR (DBD mutation: RXRa K156A/R161A, NR concentration 270 nM, RXRa partner concentration 90 nM)
# How it was run: (§1)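 On custom Agilent 4×180K arrays, double-stranded probes with 34-nt variable regions carried direct-repeat seeds, single-nucleotide variants, half-site ablations or random human genomic background. Ligand-free nuclear receptor dimers were applied for 1 h, and binding was read with antibodies against each partner (one per run). Binding z-scores come from regression-normalized fluorescence, with the random background probes as reference.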
# [2] = system: PPARg:RXRa IVT, anti-PPARg (NR concentration 270 nM, RXRa partner concentration 90 nM)
# How it was run: as §1
# [3] = system: PPARg DBDmut:RXRa IVT, anti-PPARg (DBD mutation: PPARg1 K132A/R137A, NR concentration 270 nM, RXRa partner concentration 90 nM)
# How it was run: as §1
# [4] = system: PPARg DBDmut IVT, anti-PPARg (DBD mutation: PPARg1 K132A/R137A, NR concentration 270 nM)
# How it was run: as §1
# [5] = system: PPARg homodimer (NR concentration 180 nM)
# How it was run: as §1
# [6] = system: PXR:RXRa (NR concentration 270 nM, RXRa partner concentration 90 nM)
# How it was run: as §1
# [7] = system: PXR homodimer (NR concentration 270 nM)
# How it was run: as §1
# [8] = system: RARa:RXR (NR concentration 270 nM, RXRa partner concentration 90 nM)
# How it was run: as §1
# [9] = system: RARa homodimer (NR concentration 270 nM)
# How it was run: as §1
# [10] = system: RARb homodimer (NR concentration 270 nM)
# How it was run: as §1
# [11] = system: RARg:RXRa (NR concentration 270 nM, RXRa partner concentration 90 nM)
# How it was run: as §1
# [12] = system: RARg homodimer (NR concentration 270 nM)
# How it was run: as §1
# [13] = system: RXRa DBDmut IVT, anti-RXR (DBD mutation: RXRa K156A/R161A, NR concentration 90 nM)
# How it was run: as §1
# [14] = system: RXRa homodimer (NR concentration 180 nM)
# How it was run: as §1
# [15] = system: THRa:RXRa (NR concentration 90 nM, RXRa partner concentration 90 nM)
# How it was run: as §1
# [16] = system: THRa homodimer (NR concentration 90 nM)
# How it was run: as §1
# [17] = system: VDR homodimer (NR concentration 270 nM)
# How it was run: as §1
# [18] = system: VDR:RXRa (NR concentration 270 nM, RXRa partner concentration 90 nM)
# How it was run: as §1
Sequence,PBM binding z-score [1],PBM binding z-score [2],PBM binding z-score [3],PBM binding z-score [4],PBM binding z-score [5],PBM binding z-score [6],PBM binding z-score [7],PBM binding z-score [8],PBM binding z-score [9],PBM binding z-score [10],PBM binding z-score [11],PBM binding z-score [12],PBM binding z-score [13],PBM binding z-score [14],PBM binding z-score [15],PBM binding z-score [16],PBM binding z-score [17],PBM binding z-score [18]
GATACAGAGTCAGCTAGAGGCCAGAGTATGGAAA,-0.664,-0.657,-0.407,-0.534,-0.64,-0.537,-0.489,-0.487,-0.438,-0.00482,0.958,0.249,-0.732,-0.0704,-0.305,-1.05,-0.0123,–
TAGCCTAGGCCATGGGCCAGTATACCACGCGAAC,-0.977,-0.175,-0.116,-1.11,-1.27,-0.806,-1.11,-0.86,-1.48,-0.0202,-0.148,0.285,-1.69,-0.256,-0.253,-0.645,-0.837,–
GCTGCTAGGTCAGGTTGGTCGGCTAACGGGTACG,2.56,1.97,-0.279,-0.788,0.576,-0.127,-0.593,0.317,-0.865,2.31,2.38,3.52,-0.206,0.882,1.5,0.491,0.0919,0.166
CAAGCTAGGTCAAGAGGTCAAAGTCCGCTTCCCG,4.26,5.5,0.198,-0.534,7.12,6.25,3.16,7.58,3.04,5.7,8.34,7.66,2.58,8.24,4.31,2.36,3.64,5.9
CGTCTAAGGTCAAGGTCAGTGAAAGAGACTCGAA,4.02,4.78,0.613,0.471,4.29,5.41,1.4,5.75,2.57,5.28,7.24,8.01,4.05,7.32,4.53,4.38,3.2,–
TAGCCTAGGACATGCGGGCCAGTATAGTGTCGGC,-0.985,-0.448,-1.11,-0.53,-1.04,-0.867,-0.905,-0.797,-0.552,-0.329,-0.38,0.0739,-1.32,-0.25,0.348,-0.342,-1.08,–
CGTCCAAGGTCAACAGGTCAGTGAAAGCGACGTG,3.88,4.5,0.0184,0.0079,5.41,4.98,1.28,5.92,1.34,5.3,7.26,7.37,3.65,6.49,4.23,2.98,2.51,–
CCTGCTAGGTCTATGGTCAGCTAAAGCAGCTCGC,-0.291,-0.225,-0.749,-1.11,-0.133,-0.569,-0.846,-0.37,-0.766,0.163,-0.335,-0.344,0.301,-0.345,-0.0563,-0.394,-0.594,–
ACTAGCAGGCCAAGAGTCACTCAAGATTAGTCCG,0.813,0.847,-0.175,-0.385,0.631,-0.105,-0.185,0.354,-0.112,0.0309,0.304,0.413,-0.426,0.599,0.162,-0.533,-0.0236,-0.367
CAAACTAGGTCACGAAAGGTCAACGTCGAATGAC,8.6,9.17,3.99,4.43,6.55,7.35,2.65,7.97,4.53,6.16,8.06,8.96,2.47,8.35,5.36,2.98,3.47,–
CCGACTGGGCCATTCAGAGGTCATTGATCATATG,3.29,2.53,-0.872,-0.8,3.14,4.88,2.75,4.62,-0.131,3.91,4.49,3.13,1.43,3.85,3.01,1.22,3.2,–
CCTACTGGGCCAAAAATGTCATTGATGCCGATAA,2.92,2.47,-0.355,-0.43,-0.472,-0.383,-0.24,-0.612,0.0407,-0.0192,-0.247,0.087,-0.297,-0.234,-0.288,-0.816,-0.383,–
CCTACTGGGCCAAGGTCTTTGATCAGTCAAAGCA,3.2,3.33,-0.858,-1.46,0.00705,-0.407,-0.601,-0.344,-0.879,0.263,-0.131,-0.0886,-1,-0.568,0.0825,-0.301,-0.659,–
CATACAGGGTCCGCTAGGCCAGAGTAGGGACGGC,-1.42,-0.128,0.386,-0.456,-0.436,-0.819,-0.353,-0.535,-0.0023,-0.0807,-0.0159,0.424,-0.419,-0.247,-0.0805,-0.241,-0.213,–
TAGCCTAGGTCCTTCAGGGGCCAGTATAGAAAGC,-1.03,-0.0823,-0.672,0.051,-0.932,-0.686,-0.979,-0.334,-0.852,0.357,0.825,0.108,-1.03,-0.259,0.402,-0.799,-0.422,–
CTCGAAAGGTCGGTTGAGGTGACTATACGGATAA,0.163,1.15,0.145,0.106,0.89,3.61,0.00293,2.11,0.415,2.54,3.04,2.85,0.99,2.76,5.16,1.68,0.829,–
CCTACTGGGCCACGAAAGGTAATTGATTCAGTGA,5.29,5.07,0.766,-0.144,0.00713,-0.257,-0.335,-0.102,0.0551,0.322,0.0783,0.352,-0.464,-0.00441,1.11,-0.00813,-0.234,-0.34
CGTCAAAGTTCAAGGTTACGTAACAGAAAGCAGC,0.998,2.75,1.55,1.22,2.53,4.66,2.48,4.11,1.38,4.45,5.57,6.33,4.73,4.85,3.43,1.33,3.55,–
TCTAGGAGGACACGAAGGTCAGAGCTTTCCAGAG,1.91,1.99,-0.157,-1.05,0.55,1.72,0.568,1.83,-0.482,3.47,3.15,3.8,0.842,2.01,2.61,0.635,0.851,–
CGTCAAAGTTCAAGTTAACGTAACAGAAAGCAGC,0.502,2.16,0.474,0.736,3.88,4.92,4.14,3.96,2.01,4.24,5.84,6.77,4.89,5.38,2.3,-0.142,4.05,–
CTCGAAAGGTCGGTTGAGGTGAGTAAACGGATAA,-0.271,0.901,0.0903,-0.255,0.98,3,0.167,2.19,0.141,2.42,2.86,2.8,0.85,2.46,4.97,1.19,0.238,–
AGTCAAATTTCACTAGGTAACGTAAGATTCAGCT,1.53,2.38,0.835,0.824,0.334,0.334,-0.0218,0.0458,1.44,0.0165,-0.19,0.218,0.395,-0.206,0.638,0.471,0.31,–
CGAACTAGGTCAGAACAGGACATTGAAGGATGAT,7.08,7.32,2.82,2.2,1.27,1.96,0.214,1.66,0.708,2.12,2.57,3.4,0.96,1.41,3.72,0.36,0.369,–
CCTACTGGGCCAAGGTCATTGCTCAGTCAAAGCA,3.53,4.65,0.15,-1.36,1.17,3.36,0.887,3.01,-0.436,3.23,3.53,2.97,1.25,2.85,3.42,2.02,3.2,–
CAGCCTAGGTGAGGGCCAGTATAGGAGGAACGTT,0.681,0.776,-0.889,-1.52,-0.00134,-0.652,-0.633,-0.402,-0.758,0.105,-0.107,0.177,-0.941,-0.128,0.00456,-0.223,-0.734,–
ATCTCTAGGTAAAGTTCATTGAAAGATCGATAGA,2.31,2.83,2.23,2,2.58,4.46,5.32,2.76,2.29,1.97,2.99,3.16,2.96,2.49,1.84,0.478,4.56,–
CCGACGGGGGCAAGGTTACCATAACGCACAGCCA,1.63,2.94,2.07,2.52,1.9,2.63,0.67,3.36,0.881,2.54,3.79,3.51,2.32,3.35,3.09,1.26,1.78,–
CGTCAAAGCTCAACTAAGGTAACGTAAAGCACGC,0.431,-0.398,-1.05,-0.108,0.191,-0.124,-0.0533,0.83,-0.0738,0.161,0.118,0.236,0.155,-0.0326,3.64,1.57,-0.205,–
